These results are taken from paper PMC5540273 (PLoS ONE, 2017).

Structures are written as SMILES.

Some test systems named below: CDK8; CDK9; CDKL1; CDKL2; CDKL3; CDKL5; CHEK1; CHEK2; CIT; CLK1; CLK2; CLK3; CLK4; CSF1R-autoinhibited; CSF1R; CSK; CSNK1A1L; CSNK1A1; CSNK1D; CSNK1E.
Holding throughout (settings): concentration: 1 μM, replicates: in singlicate; n = 1
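Also: KINOMEscan kinase panel screen.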

Regarding `CCS(=O)(=O)c1ccc(OC)c(Nc2nccc(-c3c(-c4cccc(NC(=O)c5c(F)cccc5F)c4)nn4ncccc34)n2)c1` [GSK326180], the “%Inh” value in the test on CDK8 was 16%; in the test on CDK9, 0%; in the test on CDKL1, 6%; with CDKL2, 15%; in the test with CDKL3, 0%; in the test on CDKL5, 0%. The “%Inh” value in the test on CHEK1 came to 10%; in the test with CHEK2 it was 0%; in the test with CIT it was 8%; in the test on CLK1 it was 40%; in the test on CLK2, 0%; with CLK3, 9%. Also, the “%Inh” value is 21% with CLK4; 0% in the test on CSF1R-autoinhibited; 24% in the test on CSF1R; 17% in the test on CSK; 0% in the test on CSNK1A1L; 0% with CSNK1A1. The “%Inh” value came out at 7% with CSNK1D and 35% in the test on CSNK1E.
For the molecule `COc1ccc(Nc2nccc(NCCNC(=O)c3cc4ccccc4s3)n2)cc1` [GSK1379896], the “%Inh” value is given as 15% in the test with CDK8; 0% in the test on CDK9; 0% in the test on CDKL1; 23% in the test on CDKL2; 0% with CDKL3; 0% in the test with CDKL5. Besides, the “%Inh” value with CHEK1 is 0%; with CHEK2, 0%; in the test on CIT, 5%; with CLK1, 20%; in the test with CLK2 it was 0%; with CLK3, 0%. Moreover, the “%Inh” value with CLK4, in the test with CSF1R-autoinhibited, with CSF1R, in the test with CSK, with CSNK1A1L and in the test on CSNK1A1 was 0% throughout. Moreover, the “%Inh” value in the test with CSNK1D amounted to 8%; in the test with CSNK1E, 16%.
In the case of `COC(=O)Nc1nc2ccc(Oc3ccc(NC(=O)Nc4cc(C(F)(F)F)ccc4F)cc3)cc2n1C.Cl` [GW692089], the “%Inh” value was 77% with CDK8; 0% in the test with CDK9; 2% in the test on CDKL1; 40% in the test on CDKL2; 0% in the test with CDKL3; 0% in the test on CDKL5. For the same molecule, the “%Inh” value was found to be 0% in the test on CHEK1; 58% with CHEK2; 100% in the test with CIT; 7% with CLK1; 0% in the test with CLK2; 0% in the test on CLK3. For the same molecule, the “%Inh” value in the test with CLK4 was 0%; with CSF1R-autoinhibited it was 0%; with CSF1R, 86%; with CSK, 0%; in the test on CSNK1A1L, 0%; with CSNK1A1, 0%. The “%Inh” value with CSNK1D and in the test with CSNK1E was 0% throughout.
For `COc1cccc(NC(=O)NC2CCN(c3ccnc(Nc4cc(OC)c(OC)c(OC)c4)n3)C2)c1` (centres unmarked) [GSK1379763], the “%Inh” value in the test on CDK8 was 39%; in the test on CDK9 it was 10%; with CDKL1, 0%; with CDKL2 it was 52%; with CDKL3, 0%; in the test with CDKL5, 0%. Moreover, the “%Inh” value in the test on CHEK1 was determined as 0%; in the test with CHEK2, 54%; with CIT it was 23%; in the test with CLK1, 12%; in the test with CLK2, 11%; in the test with CLK3 it was 0%. The “%Inh” value is listed as 0% with CLK4; 6% in the test with CSF1R-autoinhibited; 34% in the test on CSF1R; 15% in the test with CSK; 0% with CSNK1A1L; 0% with CSNK1A1. The “%Inh” value in the test with CSNK1D and with CSNK1E was 0% each time.
For `O=C(Nc1cccc(Oc2ccc3nc(NC(=O)C4CC4)cn3n2)c1)c1ccccc1C(F)(F)F`, the “%Inh” value was 26% with CDK8; 0% with CDK9; 43% in the test on CDKL1; 26% with CDKL2; 0% with CDKL3; 7% with CDKL5. Moreover, the “%Inh” value in the test on CHEK1 was found to be 0%; in the test with CHEK2, 11%; in the test with CIT, 63%; in the test with CLK1 it was 26%; in the test on CLK2 it was 73%; in the test on CLK3, 32%. Further, the “%Inh” value in the test with CLK4 is on record as 0%; with CSF1R-autoinhibited, 88%; with CSF1R, 100%; in the test on CSK, 11%; with CSNK1A1L it was 0%; in the test on CSNK1A1 it was 24%. Further, the “%Inh” value turned out to be 0% in the test on CSNK1D and 20% in the test on CSNK1E.
In the case of `NCCCC(NC(=O)c1cc(Br)c(-c2ccnc3[nH]ccc23)s1)c1ccccc1.O=C(O)C(F)(F)F.O=C(O)C(F)(F)F` (centres unmarked) [GSK1287544], the “%Inh” value in the test on CDK8 came out at 27%; in the test on CDK9, 4%; in the test on CDKL1, 0%; in the test on CDKL2 it was 40%; in the test on CDKL3, 0%; in the test on CDKL5 it was 0%. In addition, the “%Inh” value is 0% in the test on CHEK1; 0% with CHEK2; 90% in the test on CIT; 51% with CLK1; 61% in the test on CLK2; 33% in the test on CLK3. The “%Inh” value is 45% in the test on CLK4; 0% in the test on CSF1R-autoinhibited; 2% in the test on CSF1R; 0% in the test with CSK; 59% in the test with CSNK1A1L; 90% in the test on CSNK1A1. The entries for the “%Inh” value with CSNK1D and with CSNK1E were 82% and 84%, respectively.
As to `Cc1cccc(NC(=O)Nc2ccc(Oc3ncnc4ccn(C)c34)cc2)c1`, the “%Inh” value with CDK8 is 72%; in the test with CDK9 it was 0%; in the test on CDKL1 it was 11%; in the test on CDKL2, 5%; with CDKL3, 0%; with CDKL5, 0%. Moreover, the “%Inh” value turned out to be 0% with CHEK1; 0% in the test on CHEK2; 0% in the test with CIT; 2% in the test with CLK1; 0% with CLK2; 0% with CLK3. Besides, the “%Inh” value is on record as 8% with CLK4; 48% in the test on CSF1R-autoinhibited; 99.9% in the test with CSF1R; 0% with CSK; 0% in the test with CSNK1A1L; 0% with CSNK1A1. Also, the figures for the “%Inh” value with CSNK1D and in the test with CSNK1E were 0% and 11%, respectively.
As to `CCCCc1nn2ncccc2c1-c1ccnc(Nc2ccc(N3CCN(C)CC3)cc2)n1` [GW684941], the “%Inh” value stood at 26% with CDK8; 0% in the test with CDK9; 22% in the test on CDKL1; 99.3% in the test with CDKL2; 66% in the test with CDKL3; 0% in the test on CDKL5. Besides, the “%Inh” value in the test with CHEK1 is 0%; in the test on CHEK2 it was 13%; in the test on CIT, 30%; in the test on CLK1, 8%; in the test on CLK2, 3%; in the test with CLK3, 0%. The “%Inh” value in the test on CLK4 was 0%; in the test on CSF1R-autoinhibited, 73%; in the test on CSF1R it was 99.9%; in the test with CSK it was 7%; in the test with CSNK1A1L, 46%; in the test with CSNK1A1 it was 93.1%. The “%Inh” value with CSNK1D is given as 90.9%; in the test on CSNK1E, 99.4%.
With `CN1CCN(CCCNc2nccc(-c3c(-c4ccc(F)cc4)nn4cc(C(F)(F)F)ccc34)n2)CC1` [GW621581], the “%Inh” value came out at 19% in the test on CDK8; 0% with CDK9; 0% in the test with CDKL1; 21% in the test on CDKL2; 0% in the test on CDKL3; 0% in the test on CDKL5. Further, the “%Inh” value in the test with CHEK1 was 10%; in the test with CHEK2 it was 0%; in the test on CIT, 71%; in the test on CLK1 it was 21%; with CLK2, 15%; in the test with CLK3, 0%. The “%Inh” value in the test with CLK4 is recorded as 22%; with CSF1R-autoinhibited, 0%; with CSF1R, 0%; in the test on CSK, 0%; with CSNK1A1L, 12%; in the test on CSNK1A1 it was 83%. In addition, the “%Inh” value with CSNK1D was 90.6%; in the test on CSNK1E, 92.9%.
For `O=C(NC1CCN(c2ccnc(Nc3ccc(F)cc3)n2)C1)c1cc2ccccc2s1` (centres unmarked) [GSK1379716], the “%Inh” value amounted to 52% in the test on CDK8; 6% in the test with CDK9; 0% in the test with CDKL1; 40% with CDKL2; 0% with CDKL3; 5% with CDKL5. The “%Inh” value in the test with CHEK1 is 0%; in the test with CHEK2, 38%; in the test with CIT it was 33%; with CLK1 it was 29%; in the test with CLK2, 0%; in the test with CLK3, 14%. For the same molecule, the “%Inh” value in the test on CLK4 is listed as 30%; in the test on CSF1R-autoinhibited, 3%; in the test on CSF1R, 2%; in the test on CSK, 0%; with CSNK1A1L, 11%; with CSNK1A1 it was 0%. Also, the “%Inh” value in the test with CSNK1D came to 0%; in the test with CSNK1E, 28%.
